Laboratory results from ChEMBL document CHEMBL1157539, “Thousands of chemical starting points for antimalarial lead identification” (Nature, 2010).

What follows are compounds tested on Plasmodium falciparum (assay: GSK_TCMDC: Inhibition of Plasmodium falciparum 3D7 in whole red blood cells, using parasite LDH activity as an index of growth. Test compounds present at 2uM).
Format: functional
In the case of `O=C(NCCN1CCCCC1)N1CCCN(c2ncnc3cc(-c4ccccc4)sc23)CC1.O=C(O)C(F)(F)F`, the Inhibition is reported as 89%.
In the case of `CC1(C)N=C(N)N=C(N)C1c1ccc(Cl)cc1.Cl` (stereo not given), the Inhibition is reported as 96%.
Work on `Nc1ncc(OC2CCCCC2)c(N)n1` yielded an Inhibition of 94%.
Work on `CO/C(=C\C=C\c1cc2cc(Cl)c(Cl)cc2[nH]1)C(=O)NCCCN1CC(C)N(C)CC1C` (stereo not given) yielded an Inhibition of 92%.
`CCOc1ccc(-c2nonc2NC(=O)CC(C)C)cc1OCC` showed an Inhibition of 92%.
In the case of `COc1ccc2nccc([C@@H](O)CN3CCC(NCc4cc5c(cc4F)SCC(=O)N5)CC3)c2n1`, the Inhibition is reported as 96%.
`COc1ccc(N2C(N)=NC(N)=NC2(C)C)cc1OC.Cl` was tested, and the Inhibition was 95%.
`CCOC(=O)c1c(CCc2ccc(C(F)(F)F)cc2)nc2c(c1-c1ccc(C(=O)N[C@@H](C)c3ccncc3)cc1)C(=O)N1CCC[C@@H]21` showed an Inhibition of 85%.
Work on `COc1ccc(NC(=O)[C@H](CC(C)C)Nc2cc(C)nc(NCc3cccc(C)c3)n2)cc1.O=C(O)C(F)(F)F` yielded an Inhibition of 100%.
With `Cc1cccc(N2CCN(C3CCC(NC(=O)c4cc5ccccc5[nH]4)CC3)CC2)c1C` (stereo not given) the Inhibition was 100%.
In the case of `Cc1cc(-c2ccc(O)c(CNC3CCCCC3)c2)cnc1N`, the Inhibition is reported as 100%.
In the case of `CCOC(=O)COc1cccc(CNc2ccc3nc(N)nc(N)c3c2)c1`, the Inhibition is reported as 100%.
For `Cc1[nH]c(C)c(-c2ccc(OCc3ccc(OC(F)(F)F)cc3)nc2)c(=O)c1Br`, the Inhibition was 98%.
`O=C(Nc1ccc(I)cc1)N1CCc2sccc2C1CN1CCCCC1` (stereo not given) was tested, and the Inhibition was 90%.
`CN1CCCC1CCNCc1cccc(-c2cnc(N(C)C3CCCCC3)nc2)c1` (stereo not given) showed an Inhibition of 99%.
For `N#Cc1ccc(-c2ccc(C(=O)NCCCCN3CCC(c4ccc5c(c4OCc4ccncc4)CCCC5)CC3)cc2)cc1`, the Inhibition was 81%.
With `Cc1cccc2nc(-c3ccc(-c4ccc(NC(=O)C(C)CN5CCN(C)CC5)cc4)s3)[nH]c12` (stereo not given) the Inhibition was 100%.
In the case of `O=C(NCC1CCN(CCN2CCc3ccc4c(c3C2)OCO4)CC1)c1ccc(-c2ccc(C(F)(F)F)cc2)cc1`, the Inhibition is reported as 93%.
Work on `O=C(/C=C/c1ccc(Cl)c(Cl)c1)NCC(CCCN1CCC(c2c[nH]c3ccccc23)CC1)c1ccccc1` (stereo not given) yielded an Inhibition of 100%.
Work on `CCOC(=O)c1ccc(NC(=O)N[C@@H](Cc2ccccc2)C(=O)NC2CCN(Cc3ccc(OCCCN(C)C)cc3)C2)cc1` (stereo not given in full) yielded an Inhibition of 91%.
`COc1ccc2nccc([C@@H](O)CN3CCC(NCCOc4ccccc4C#N)CC3)c2c1.O=C(O)C(=O)O` was tested, and the Inhibition was 100%.
Work on `CCCC(CNCc1ccccc1)CNc1cc(=O)c2ccccc2[nH]1` (stereo not given) yielded an Inhibition of 86%.
`CC(Cc1ccc(OCCN2CCN(c3ccccc3)CC2)cc1)NCC(O)c1cccc(Cl)c1F.Cl` (stereo not given) was tested, and the Inhibition was 92%.
With `Fc1cccc(COc2ccc(Nc3ncnc4sc(C#CCNC5CCC5)cc34)cc2Cl)c1` the Inhibition was 100%.
`O=C(NC1CCCCC1)N(Cc1ccc(-c2ccc(CNCc3ccc4c(c3)OCO4)cc2)cc1)C1CCN(Cc2ccccc2)CC1.O=C(O)C(F)(F)F` showed an Inhibition of 100%.
`N#Cc1ccc(N/C(=N\c2cccc(Cl)c2Cl)NCc2ccc(Cl)cc2Cl)c(O)c1` showed an Inhibition of 97%.
Compound `Cl.c1ccc2nc(NCCCCCCCCNc3ccc4ccccc4n3)ccc2c1` has an Inhibition of 100%.
`CCOc1cc(C)ccc1C1CCN(CCCCNC(=O)c2ccc(-c3ccc(Cl)cn3)cc2)CC1.Cl` was tested, and the Inhibition was 94%.
Compound `CCNc1cc(C(=O)N[C@@H](Cc2ccccc2)[C@H](O)CNC(CC)c2cccc(Cl)c2)cc(N2CCCC2=O)c1.Cl` (stereo not given in full) has an Inhibition of 97%.
`O=C(N[C@@H](Cc1ccccc1)[C@H](O)CNC1CCOCC1)c1cc(C2CCCC2)cc(N2CCCCS2(=O)=O)c1.O=CO` showed an Inhibition of 100%.
`NCc1ccc(CNCc2cccc(-c3ccc(-c4nc5ccccc5[nH]4)cc3)c2)cc1.O=C(O)C(F)(F)F` gave an Inhibition of 100%.
Compound `Cc1cccc(S(=O)(=O)Nc2cccc(CCN3CCC(N4CCCCC4)CC3)c2)c1` has an Inhibition of 87%.
`Cc1cccc2nc(-c3ccc(-c4cccc(CN5CCN(CCN6CCOCC6)CC5)c4)s3)[nH]c12.O=C(O)C(F)(F)F` gave an Inhibition of 100%.
In the case of `CN1CCN(Cc2cccc(Nc3nccc(Nc4ccc(Oc5ccccc5)cc4)n3)c2)CC1`, the Inhibition is reported as 97%.
For `COc1ccccc1C1CCN(C2CCC(NC(=O)c3cc4cc(C(C)C)ccc4[nH]3)CC2)CC1` (stereo not given), the Inhibition was 100%.
Compound `COc1ccc(Cl)cc1S(=O)(=O)Nc1cccc(CCN2CCC(N3CCCCC3)CC2)c1` has an Inhibition of 100%.
Work on `CCc1ccc(-n2c(=O)c3cccnc3n2CC(=O)NC2CCCC2)cc1` yielded an Inhibition of 98%.
`COc1ccc(-c2ccc(NC(=O)c3cccc(Cl)c3)cc2)cc1CNC(C)C.O=C(O)C(F)(F)F` gave an Inhibition of 100%.
`O=C(NCC1CC1)C1Cc2c([nH]c3ccc(Br)cc23)C2(CCN(CCc3ccccc3)CC2)N1` (stereo not given) gave an Inhibition of 88%.
With `CCCC(C)Nc1nc(C)cc(N[C@@H](Cc2ccccc2)C(=O)Nc2ccc(OC)cc2)n1.O=C(O)C(F)(F)F` (stereo not given in full) the Inhibition was 100%.
